Several values for one entry are separate records, joined by “and”; a condition that tells them apart may be missing. Identical values can stand only once. The campaign covered roughly 5,500 compounds. About 2,000 (36%) were called active. Not shown: some 18% with an inconclusive outcome. Rule as the data show it: active = normalized growth mostly below about 0.91 (no sharp cut-off); inconclusive = no clear call, values can overlap the other calls; inactive = mostly above about 0.92. Some of the results follow.
Test: chemical genetic growth profiling, strain panel (AID 1159580);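 also: tested at 20 µM; growth read once vehicle control cultures reached saturation at 30 °C; 1 = growth at the plate median or of vehicle wells; lower values mean less growth of the strain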
Conditions: S. cerevisiae deletion strains, growth OD

Measured: normalized growth

CNC(C)C(O)c1ccccc1 (stereo not drawn)
inactive: locus YAL013W, strain DEP1, hits give low values 1 | locus YAL021C, strain ccr4, hits give low values 1.02 | locus YAL026C, strain drs2, hits give low values 0.997 | locus YAL030W, strain snc1, hits give low values 1.01 | locus YBL061C, strain skt5, hits give low values 1 | locus YBR009C, strain hhf1, hits give low values 0.993 | locus YBR021W, strain FUR4, hits give low values 1.01 | locus YBR023C, strain chs3, hits give low values 1.01 | locus YBR171W, strain sec66, hits give low values 1.02 | locus YBR229C, strain ROT2, hits give low values 1 | locus YBR231C, strain swc5, hits give low values 1.02 | locus YBR279W, strain paf1, hits give low values 1.01 | locus YCL011C, strain gbp2, hits give low values 1.01 | locus YCL016C, strain dcc1, hits give low values 1 | locus YCL029C, strain bik1, hits give low values 1.02 | locus YCL061C, strain MRC1, hits give low values 1.02 | locus YCL069W, strain vba3, hits give low values 1.02 | locus YCR088W, strain abp1, hits give low values 1.02 | locus YDL005C, strain med2, hits give low values 1.02 | locus YDL035C, strain GPR1, hits give low values 1.01 | locus YDL040C, strain nat1, hits give low values 1.01 | locus YDL074C, strain BRE1, hits give low values 1.02 | locus YDL101C, strain DUN1, hits give low values 1 | locus YDL134C, strain PPH21, hits give low values 1.01 | locus YDL185W, strain tfp1, hits give low values 1.01 | locus YDL192W, strain arf1, hits give low values 1.03 | locus YDR001C, strain nth1, hits give low values 1.01 | locus YDR069C, strain doa4, hits give low values 1.02 | locus YDR101C, strain arx1, hits give low values 1.03 | locus YDR137W, strain rgp1, hits give low values 1.03 | locus YDR150W, strain NUM1, hits give low values 1 | locus YDR159W, strain sac3, hits give low values 0.99 | locus YDR162C, strain NBP2, hits give low values 1 | locus YDR195W, strain ref2 0.995 | locus YDR297W, strain sur2, hits give low values 1.01 | locus YDR318W, strain mcm21, hits give low values 1.02 | locus YDR334W, strain swr1, hits give low values 1.02 | locus YDR335W, strain msn5, hits give low values 1.01 | locus YDR388W, hits give low values 1.02 | locus YDR392W, strain spt3, hits give low values 1 | locus YDR502C, strain sam2, hits give low values 1.02 | locus YEL003W, strain gim4, hits give low values 1.02 | locus YEL037C, strain rad23, hits give low values 1.01 | locus YEL061C, strain CIN8 (second series), hits give low values 1.02 | locus YEL061C, strain CIN8, hits give low values 1 | locus YER015W, strain faa2, hits give low values 1.02 | locus YER016W, strain bim1, hits give low values 1.01 | locus YER110C, hits give low values 1.04 | locus YER111C, strain swi4, hits give low values 1.01 | locus YER155C, strain BEM2 (second series), hits give low values 1.02 | locus YER155C, strain BEM2, hits give low values 1 | locus YER167W, strain BCK2, hits give low values 1 | locus YFR010W, strain ubp6, hits give low values 1.03 | locus YGL078C, strain dbp3, hits give low values 1.03 | locus YGL086W, strain mad1, hits give low values 1 | locus YGL167C, strain pmr1, hits give low values 1.02 | locus YGL173C, strain kem1, hits give low values 1.01 | locus YGL227W, strain vid30, hits give low values 1.01 | locus YGL240W, strain doc1, hits give low values 1.04 | locus YGL248W, strain PDE1, hits give low values 1.01 | locus YGL253W, strain hxk2, hits give low values 1.01 | locus YGR078C, strain PAC10, hits give low values 1.01 | locus YGR135W, strain pre9, hits give low values 1.03 | locus YGR252W, strain gcn5, hits give low values 1.01 | locus YHR013C, strain ard1, hits give low values 1.02 | locus YHR027C, strain rpn1, hits give low values 1.02 | locus YHR030C, strain SLT2, hits give low values 1 and 1.02 | locus YHR079C, strain IRE1 (second series), hits give low values 1.02 | locus YHR079C, strain IRE1, hits give low values 1.04 | locus YHR094C, strain hxt1, hits give low values 1.03 | locus YHR129C, strain ARP1, hits give low values 1 | locus YHR142W, strain chs7, hits give low values 1.02 | locus YHR200W, strain rpn10, hits give low values 1.02 | locus YIL066C, strain RNR3, hits give low values 1 | locus YIL073C, strain SPO22, hits give low values 1.06 | locus YIL125W, strain kgd1, hits give low values 1.02 | locus YIR030C, strain dcg1, hits give low values 1.02 | locus YJL092W, strain hpr5, hits give low values 1.01 | locus YJL095W, strain BCK1 (second series), hits give low values 1.01 | locus YJL095W, strain BCK1, hits give low values 0.99 and 0.983 | locus YJL115W, strain asf1, hits give low values 1.03 | locus YJL129C, strain trk1, hits give low values 1.03 | locus YJL134W, strain LCB3, hits give low values 1 | locus YJL154C, strain vps35, hits give low values 1.01 | locus YJL164C, strain tpk1, hits give low values 1.01 | locus YJL166W, strain qcr8, hits give low values 1.03 | locus YJL168C, strain set2, hits give low values 1.02 | locus YJL187C, strain SWE1 (second series), hits give low values 1
